# Screening results from PubChem.
# LASV entry inh = inhibitors of Lassa virus binding or cell entry. 1.2% of 300,000 active. Potency, µM (doses to about 37.9 µM), for inactives: at the highest dose activity change, negative = inhibition, hits mostly inhibitors. Lassa virus pseudotype entry inhibition, cell reporter; calls by dose curve; tested in HEK293 cells; note: potency is the fitted concentration of half-maximal effect; nearly all actives have a fitted effect of over 50% in size
# MARV entry inh = Marburg virus entry inhibition | Marburg virus pseudotyped entry inhibition, cell reporter | Potency, µM (highest dose often 37.8 µM), without a hit: at the highest dose activity change, negative = inhibition, hits mostly inhibitors | 1.8% of 300,000 active; calls by dose curve; tested in HEK293 cells; note: potency is the fitted concentration of half-maximal effect
# FMDV inh = blocks foot and mouth disease virus | FMDV antiviral cell-based qHTS | 1.2% of 410,000 active | Potency, µM (doses to about 57.9 µM), inactives show at the top dose activity change, negative = inhibition, hits mostly inhibitors; calls by dose curve; tested in HEK293T cells; note: read-out not given here; potency is the fitted concentration of half-maximal effect; nearly all actives have a fitted effect of over 45% in size
# HCV inhibitor = blocks hepatitis C virus; Potency, µM (highest dose often 41.8 µM), for inactives: top-dose activity change, negative = inhibition, usual class: inhibitors; Huh7.5.1 HCVcc-Cre infection, luciferase reporter, 44 h; 3.4% of 340,000 active; AID 651820; active = well fitted inhibition curve with a large enough effect; inconclusive = small, poorly fitted or top-dose-only effect, or another doubt; inactive = no such curve, though single readings can be large or run the other way; note: potency is the fitted concentration of half-maximal effect
#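 Whole-lifecycle infectious HCVcc-Cre system; cells 1,000/well, compound then virus (~0.5 moi) added 4 h after plating, 44 h culture. Luciferase read 15 sec following 15 min substrate incubation, room temp.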
# HCMV antiviral = blocks human cytomegalovirus replication; HFF cells, HCMV-luciferase reporter, 72 h; hits give low values; activity change, negative = inhibition, % at 57.5 µM; AID 1259415; 4.5% of 410,000 active; in the data active = activity change below about -60%; inconclusive = no clear call, values can overlap the other calls; inactive = above about -39%
#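 Cell-based, HFFs, 1000 cells/well, 16 h 37C; cpds in DMSO + HCMV-luc, MOI 1 PFU/cell; 72 h 37C; OneGlo luminescence after 5 min RT; norm. to buffer vs Salinomycin 10uM.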
# An asterisk follows results filed as active; ? = inconclusive; · = not tested or not shown; [ ] = dose if it differs, or a comment. This is a sample that favours compounds with a hit; in the whole collection about 7.9% have one here. % is set by controls: 0 for no effect and ±100 for the full control effect.
SMILES,LASV entry inh,MARV entry inh,FMDV inh,HCV inhibitor,HCMV antiviral
CC(C)Oc1ccc(CNS(=O)(=O)c2cnc(N)nc2)cc1,-3%[46.1 µM],·,14%,·,-36
CC(C)OC(=O)CSc1nnc2c(n1)[nH]c1ccc(F)cc12,?,-10%,?,-26%,-88*
Cc1sc2ncnc(Sc3nnnn3-c3ccccc3)c2c1C,?,?,·,?,-71*
Cc1ccc(-c2c[n+](CC(=O)Nc3ccc(C)cc3C)c3n2CCC3)cc1,-18%,-1%[46.1 µM],-7%,-10%,-71*
O=S(=O)(c1ccc(Oc2ccccc2)cc1)N1CCOCC1,6%,-28%,?,?,-12
CC(=O)c1c(C)[nH]c(C(=O)OCC(=O)Nc2cc(S(=O)(=O)N3CCCC3)ccc2Cl)c1C,?,?,?,1.4µM*,?
CC(=O)c1cccc(NC(=O)C2Cc3c(-c4cccc(C(C)=O)c4)ccnc3O2)c1 (stereo not drawn),·,·,22µM*,·,?
COC(=O)C1=C(C)N(CCc2c[nH]c3ccc(OC)cc23)C(=O)C1,20%,?,-2%,-9%,73
Cc1cc(C)n(-c2ccc(C(=O)Nc3ccc(S(=O)(=O)N(C)C)cc3)cc2)n1,?,?,?,?,-97*
NC(=O)Nn1c(CCC(=O)O)ccc1-c1ccc(F)cc1,7%,-26%,-16%,14%,-93*
N=c1cc(C2(O)CCCCC2)n2c(nc3ccccc32)s1,10µM*,5.8µM*,-23%,-5%,19
Nc1c(C(=O)Nc2ccccc2Br)sc2nc(-c3cccs3)ccc12,?,-18%[46.1 µM],?,·,-71*
COc1ccc(Nc2c3c(nc4ccccc24)CCCC3)cc1OC,-24%,8.9µM*,-25%,?,8
CC1CCN(CCC(=O)Nc2ccc(Br)cc2)CC1,-29%,?,·,?,-68*
COc1ccc2c(CC(=O)Nc3nc(C)cs3)coc2c1,5%,?,0%,20%,-4
COC(=O)C1=CN(c2ccc(C(C)(C)C)cc2)C(N)=C(C#N)C1c1ccc(OC)cc1 (stereo not drawn),·,·,-25%,·,-77*
Cc1cc(=O)n(Cc2cccc(F)c2)c2c1c(C)nn2-c1cccc(F)c1,6%[46.1 µM],·,-19%,·,-8
Clc1ccc2c(N/N=C/c3ccccc3Br)ccnc2c1,-1%,?,0%,?,-64*
C=CCn1c(N)cc(=O)nc1SC(C)C(=O)Nc1ccc(C(=O)OCC)cc1 (stereo not drawn),21%,14%,0%,26%,-20
Cc1cccc(NC(=O)/C(C#N)=C\c2cc(C)n(-c3ccc(C(=O)O)cc3)c2C)c1,·,·,-14%,-17%,-61*
COc1ccc(-c2nnc(SCC(=O)N(C)C3CCCCC3)o2)cc1OC,-8%[46.1 µM],3%[46.1 µM],?,·,3
COc1cccc(CN2CCOc3ccc(CN4C[C@@H](C)O[C@@H](C)C4)cc3C2)c1OC,·,·,-5%,·,·
COC(=O)[C@H]1[C@H](CO)[C@H]2Cn3c(ccc(Br)c3=O)[C@H]2N1C(C)=O,·,·,·,·,20
O=C(/C=C/Sc1ccccc1)c1ccccc1,0%,?,·,?,-83*
CC(C)Cc1nc2cc(NS(=O)(=O)N(C)C)cc(C(=O)N3CCSCC3)c2n1C,·,·,23%,·,·
SMILES,LASV entry inh,MARV entry inh,FMDV inh,HCV inhibitor,HCMV antiviral
Cc1[nH]c2ccc(C(=O)OC(C)C(=O)N(C)C3CCCCC3)cc2c1C (stereo not drawn),?,-28%,0%,?,?
O=C(NCCCN1CCOCC1)c1cc(-c2ccc(Cl)c(Cl)c2)on1,4%[46.1 µM],2%[46.1 µM],9%,13µM*,-32
O=S(=O)(c1ccc(SCCOc2ccc(Cl)cc2)nc1)N1CCCC1,·,·,?,?,-1
COc1ccc2c(c1)CCc1c(C(=O)Nc3ccc(C#N)cc3)noc1-2,-9%[46.1 µM],-5%[46.1 µM],-21%,·,-4
Cc1cc(Nc2ccccc2)nn1C(=O)c1ccccc1,3%,8%,·,?,-23
COc1ccc2cc(S(=O)(=O)NCc3cccnc3)ccc2c1,-24%,-16%[46.1 µM],14%,?,?
O=C(NCCCCc1ccccc1)NC[C@@H]1CC[C@@H](Cc2ccc(-c3ccccc3)cc2)O1,·,·,?,?,-17
Oc1ccc(Nc2nc(-c3ccccc3F)nc3ccccc23)cc1,·,·,0%,?,?
Cc1ccc(Cn2c(SCc3ccc(C(=O)N4CCCCC4)cc3)nc3ccncc32)cc1,-15%[46.1 µM],?,-18%,·,-60*
Cc1ccc(-c2nnnn2-c2ccc(C)cc2)cc1,-11%,0%[46.1 µM],-10%,2%,12
O=C(Nc1ccccc1C(=O)O)c1ccc(NC(=O)C2CC2)cc1,?,5µM*,?,16%,0
COCCn1c(C)cc(C(=O)COC(=O)c2ccc[nH]c2=O)c1C,?,?,?,20%,-65*
Cc1ccc(CNC(=O)C2CC3Cn4c(nc5cc6ccccc6cc54)C3N2C)o1 (stereo not drawn),·,·,-16%,-17%[8.37 µM],-101*
COc1ccc(NC(=O)c2sc3ncnc(N4CCN(c5ccccn5)CC4)c3c2C)cc1Cl,·,·,?,6.3µM*,?
N#CC1=C(N)OC2=C(C(=O)CCC2)[C@@H]1CCc1ccccc1,·,11%[46.1 µM],·,·,·
COc1ccccc1-c1cc(C(F)(F)F)nc(S(=O)(=O)CCCC(=O)Nc2ccccc2F)n1,?,?,?,·,-103*
COc1ccc(CN(C)CC(O)COc2ccc(C(=O)c3ccccc3)cc2)c(OC)c1OC (stereo not drawn),?,?,-28%,?,-40
CC(=O)c1ccc(F)c(-c2cc(C)cc3c2OC(CNC(=O)Cc2ccc4c(c2)OCO4)C3)c1 (stereo not drawn),·,·,-8%,·,·
Cc1cc(CNC(=O)c2cnn(-c3ncc4c(n3)-c3ccccc3CCC4)c2C2CC2)on1,·,·,21%,·,·
COc1cc(C2NC(=S)NC(C)=C2C(=O)c2ccccc2)ccc1O (stereo not drawn),0%,?,-22%,-10%,-3
CCOc1ccc(NCc2cccn2-c2nnc(N3CCC(C(=O)NCc4cccc(OC)c4)CC3)s2)cc1,·,1%[46.1 µM],?,·,-84*
O/N=C/c1ccc2cccc(OCc3ccccc3)c2n1,·,·,-23%,?,-31
